From PubChem BioAssay
Sampled rows, rich in hits. Any-hit rate of the full collection: about 5.4%.
Six1-Eya2 blk: qHTS Assay for Inhibitors of the Six1/Eya2 Interaction; AlphaScreen GST-Six1/His-Eya2 binding, biochemical; hits give low values; Homeobox protein SIX1 (Homo sapiens) + Protein phosphatase EYA2 (Homo sapiens), …; activity change, % (test concentration not listed); actives 0.56% (n = 360,000); in the data active = activity change below about -65%; inconclusive = mostly about -30% to -63%
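Homogeneous AlphaScreen proximity assay pairing GST-Six1 with His-tagged Eya2 (added as 5X mix: 250 nM and 500 nM) in 50 mM Tris pH 8.0, 300 mM NaCl, 1 mM TCEP. Glutathione donor and nickel acceptor beads; 1 h, 37 °C, dark.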
Gal4-VP16 FLuc: VP16 counterscreen qHTS for inhibitors of ROR gamma transcriptional activity; Potency, µM (titrated, usually from 53.6 µM), hits mostly inhibitors; actives 3.5% (n = 310,000); AID 2546, 2010; Drosophila S2 Gal4-VP16 UAS-luciferase, luminescence, 20 h;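 note: Gal4-VP16 expression switched on by copper sulfate through the metallothionein promoter; nearly all actives have a fitted effect of over 50% in size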
p53 reactivation: qHTS assay for re-activators of p53 using a Luc reporter. H1299 p53-A138V BP100-luciferase reporter, luminescence, 24 h. Potency, µM (highest dose often 92.2 µM), most hits filed as activators. actives 0.063% (n = 320,000). AID 504706, 2011; note: nearly all actives have a fitted effect of over 45% in size
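p53-null H1299 cells stably carrying temperature-sensitive p53-A138V and a BP100-luciferase reporter were pinned with compounds (4-point, 1:5 series) and held 24 hrs at 37 deg C. Luminescence was read 10 min after detection reagent.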
RORg inh: qHTS for inhibitors of ROR gamma transcriptional activity; Potency, µM (titrated, usually from 53.6 µM), usual class: inhibitors; Drosophila S2 Gal4-RORgamma UAS-luciferase reporter, 20 h; actives 5.4% (n = 310,000); note: nearly all actives have a fitted effect of over 60% in size
Target sequence (P51450 whole entry, looked up, the tested form may be a part): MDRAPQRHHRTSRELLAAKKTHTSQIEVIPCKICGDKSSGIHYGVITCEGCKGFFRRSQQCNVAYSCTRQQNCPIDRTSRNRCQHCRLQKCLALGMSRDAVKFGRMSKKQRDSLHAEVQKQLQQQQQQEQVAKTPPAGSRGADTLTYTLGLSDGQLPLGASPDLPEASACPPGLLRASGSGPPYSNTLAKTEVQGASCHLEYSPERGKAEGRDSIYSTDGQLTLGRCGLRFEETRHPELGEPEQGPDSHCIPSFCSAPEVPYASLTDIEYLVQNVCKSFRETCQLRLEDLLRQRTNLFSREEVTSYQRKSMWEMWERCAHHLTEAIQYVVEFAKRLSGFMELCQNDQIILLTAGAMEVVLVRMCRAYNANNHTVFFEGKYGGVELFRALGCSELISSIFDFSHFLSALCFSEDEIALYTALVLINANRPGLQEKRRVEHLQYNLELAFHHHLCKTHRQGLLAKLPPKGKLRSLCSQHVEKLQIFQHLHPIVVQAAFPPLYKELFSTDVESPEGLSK
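Stable Schneider cell line, Gal4 DNA-binding domain fused to ROR gamma, UAS-luciferase. Cmpd 1 hr RT → CuSO4 700 uM final → 20 hr RT → luciferase reagent 10 min → luminescence.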
CtBP-E1A inh: qHTS Assay for Inhibitors of the CtBP/E1A Interaction | AID 651724, 2012 | activity change, % (test concentration not listed) | actives 0.49% (n = 340,000) | AlphaScreen GST-E1A/His-CtBP binding, 1536-well; hits give low values | CtBP / adenovirus E1A interaction (AlphaScreen); in the data active = activity change below about -65%; inconclusive = mostly about -30% to -63%
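In 5 uL wells, 23 nL compound meets equimolar GST-E1A and His-CtBP (5X stock 125 nM each) for 2 h, 37 °C. Beads (5X, 50 ug/mL) then 1 h, 37 °C, dark.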
A number is an active result; – = inactive; ? = inconclusive; · = no result given; ! = not confirmed by another sample; [ ] = another dose, or the depositor's remark. Unless noted, calls come from the whole dose curve; as a rule, active = well fitted curve in the direction sought with a large enough effect; inconclusive = small, poorly fitted or top-dose-only effect, or another doubt; inactive = no such curve, though single readings can be large; an effect the other way counts as inactive or inconclusive.

SMILES | Six1-Eya2 blk | Gal4-VP16 FLuc | p53 reactivation | RORg inh | CtBP-E1A inh
Cc1ccc(NC(=S)/N=C(\N)Nc2nc(C)c3cc(C)c(C)cc3n2)cc1C | – | 5.01µM | – | 2.24µM | –
CC(=O)c1ccc(Nc2nc(C(N)CC(C)C)cs2)cc1 (configuration not stated) | – | · | · | · | –
O=C(COc1ccccc1F)c1ccc(O)cc1O | – | ? | ? | 3.2µM | –
FC(F)Sc1ccc(NC(=S)NC(c2ccccc2)c2ccccc2)cc1 | – | ? | – | 7.08µM | ·
O=C(CNc1ccc2ccccc2c1)N/N=C/c1ccc(OC(=O)/C=C/c2ccco2)cc1 | ? | – | – | – | -67
COc1ccc(C(=O)CCS(=O)(=O)c2ccc(C)cc2)cc1 | – | 10µM | – | 5.6µM | –
O=C(O)c1ccccc1Nc1cc(Cl)cc(Cl)c1 | · | – | · | – | ·
Cc1ccc(S(=O)(=O)NC(=O)NC2CCCCC2)cc1 | · | – | · | – | ·
CCCCCCC1CC(=O)NC(=S)N1 (configuration not stated) | – | ? | – | 8.9µM | –
O=C(c1ccco1)N1CCC2(CC1)CN(c1ccccc1)C2 | · | – | · | – | ·
COc1ccc(C(=O)CC(c2ccccc2)S(=O)(=O)c2ccc(C)cc2)cc1 (configuration not stated) | · | – | – | – | ·
C=CCN1C(=O)/C(=c2\sc3nc(=O)c(Cc4ccccc4Cl)nn3c2=O)c2ccccc21 | – | ? | – | 13µM | –
Cc1cc(C)nc(Nc2ccc(C(=O)O)cc2)n1 | – | ? | – | – | –
S=c1[nH]nc(COc2ccccc2)n1/N=C/c1ccc(Cl)c(Cl)c1 | – | – | – | ? | –
CN(Cc1ccccc1)S(=O)(=O)c1ccc(NC(=S)NC(=O)C2CCCCC2)cc1 | – | 7.94µM | – | 8.91µM | –
CCOc1ccc(-c2cnc3ccccc3n2)cc1 | – | 8.9µM | – | 3.5µM | ·
CCOC(=O)c1cc(-c2ccccc2)sc1NC(=O)C(C)(C)C | – | – | – | – | –
Cn1cccc1C(=O)N1CCC[C@@]2(CCN(Cc3ccccc3)C2)C1 | · | – | · | – | ·
Cc1ccc(OCC(=O)NNC(=S)NC(=O)C2CCCCC2)c(C)c1 | – | – | – | 10µM | –
CCCCCCCCCCCCCCCC(=O)OCC(COP(=O)(O)O)OC(=O)CCCCCCCCCCCCCCC (configuration not stated) | · | – | · | – | ·
Cc1ccccc1C(=O)/C(C#N)=N/Nc1c(C)n(C)n(-c2ccccc2)c1=O | -68.0 | 20µM | ? | 8.91µM | -70.3
CC(/C=N/N1C(=O)CSC1=S)=C\c1ccccc1 | – | – | – | 11.2µM | –
O=c1[nH]ncn1-c1ccccc1 | – | – | – | – | –
CNC(=O)c1ccc(S(=O)(=O)c2ccc(Cl)cc2)c(NC(C)=O)c1 | – | – | – | – | –
COCCN(C(=O)c1snc(C(N)=O)c1N)C(C(=O)NC1CCCCC1)c1ccc(F)cc1 (configuration not stated) | – | – | – | – | –
SMILES | Six1-Eya2 blk | Gal4-VP16 FLuc | p53 reactivation | RORg inh | CtBP-E1A inh
CN(CCCC(=O)Nc1ccncc1)S(=O)(=O)c1ccc(Cl)cc1 | – | 16µM | – | – | –
CC1(C)Cc2cccc(OCC(=O)N3CCN(S(=O)(=O)c4ccc(F)cc4)CC3)c2O1 | – | – | – | – | –
COCCNC(=S)N/N=C(\C)c1ccccc1OC | – | 6.31µM | – | 2.51µM | –
CC(NC(=S)NC(=O)c1ccccc1Br)c1ccccc1 (configuration not stated) | – | 7.08µM | – | 6.31µM | –
c1cc2c3c(c1)c1c(n3CCNC2)CCCC1 | · | – | · | – | ·
C=CCNC1=C(Cl)C(=O)c2ccccc2C1=O | ? | ? | – | 13µM | –
COC(=O)[C@]12CCCCC=C1N(Cc1cccc3ccccc13)C(=O)[C@H](CC(=O)NCCc1ccccc1OC)C2 | – | · | · | · | –
COc1cc2ncnc(NCc3cccs3)c2cc1OC | – | –[10 µM] | – | – | –
CCOC(=O)c1c(NC(=O)COC(=O)c2ccc(Cl)nc2)sc(C)c1C | – | · | · | · | –
O=C(Cn1sc2ccccc2c1=O)NC12CC3CC(CC(C3)C1)C2 | – | 0.5µM | – | 3.5µM | –
Clc1cccc(N/N=C/c2ccc(N3CCOCC3)cc2)c1 | – | – | – | – | –
S=c1nc(Cc2ccc(Cl)cc2)[nH]c2ccccc12 | – | 11.2µM | – | 1.78µM | –
Cc1ccc(NCC(=O)c2ccccc2)cc1Cl | – | – | – | – | –
CC(=O)c1ccc(NC(=S)NC(C)CCc2ccccc2)cc1 (configuration not stated) | – | 20µM | – | 7.94µM | –
O=[N+]([O-])c1ccc(O)c(/C=N/Nc2ccccn2)c1 | -90 | 11µM | ? | 10µM | -92
COC(=O)NNC(=S)Nc1cc(OC)ccc1OC | – | – | – | ? | –
COc1cccc(OC)c1C(=O)NC(=S)N1CCCCC1c1cccnc1 (configuration not stated) | – | – | – | 22µM | –
COc1ccc(C(=O)N2CCN(c3ccccc3Cl)CC2)cc1S(=O)(=O)NC1CC1 | – | · | – | · | ·
O=C(CCCCCNC(=O)N1CCn2c1nc1ccccc12)NCc1ccccc1 | – | – | – | – | ?
CC(NC(=O)C1CCCN1C(=O)OC(C)(C)C)C(=O)OCc1ccccc1 (configuration not stated) | – | · | · | · | –
CC(C)NC(=S)Nc1ccc2nc3n(c(=O)c2c1)CCCCC3 | – | – | – | – | –
CCn1c(/C=C/c2ccccc2)nc2ccccc2c1=O | – | – | – | – | –
COc1cccc(/C=N/n2c(COc3ccccc3)n[nH]c2=S)c1O | – | ? | – | 12.6µM | –
Cc1c(Nc2cc(Cl)c3nonc3c2[N+](=O)[O-])c(=O)n(-c2ccccc2)n1C | -88.5 | 3.98µM | – | 3.98µM | ·
COc1ccc(C(=O)NC(=S)Nc2nnn(C)n2)cc1 | – | – | – | 5.6µM | –
SMILES | Six1-Eya2 blk | Gal4-VP16 FLuc | p53 reactivation | RORg inh | CtBP-E1A inh
COCCNC(=S)N(CCc1c(C)[nH]c2ccc(F)cc12)Cc1cccs1 | – | ? | – | 7.9µM | –
CCc1ccc(NC(=S)NC2CCN(Cc3ccccc3)CC2)cc1 | – | ? | – | 10µM | –
S=C(NCc1ccccc1)NN1CCOCC1 | – | –[10 µM] | – | ? | –
C=CCNc1nc(NCc2ccc(N(C)C)cc2)c2sc(-c3ccccc3)cc2n1 | -72.7 | · | · | · | -77.1
COc1cccc(C=NNC(=S)NN=Cc2cccc(OC)c2OC)c1OC | – | · | · | · | –
COc1ccc(-c2cn3c(C)c(C(=O)Nc4ccncc4)sc3n2)cc1 | – | 13µM | – | – | –
O=C(CNS(=O)(=O)c1c(Cl)cccc1Cl)OCC(=O)c1ccc[nH]1 | – | – | – | – | ·
